# According to PubChem BioAssay (NCATS):
# Where “and” joins values, the source holds several entries; their conditions need not be identical. Equal entries are not always repeated. Values without a mark were called inactive. Results filed as inconclusive are left out. A call without a number means that no potency is given here. Calls of active or inactive are those of the source. Calls follow the shape of the dose curve; as a rule, active = well fitted curve in the direction sought with a large enough effect; inconclusive = small, poorly fitted or top-dose-only effect, or another doubt; inactive = no such curve, though single readings can be large; an effect the other way counts as inactive or inconclusive.
# How the values were obtained:
# [1] = Confirmatory screen NINDS Rhodamine qHTS for Zika virus inhibitors (AID 1347161); conditions: purified enzyme assay, Rhodamine110 substrate fluorescence, 15 min; series mostly up to 114 µM; also: nearly all actives have a fitted effect of over 60% in size; also: potency is read from the fitted curve at half-maximal effect
# Procedure, shortened: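 Each compound, titrated, sat 15 min with 25 nM linked protease before 1.5 microM Rhodamine110 substrate went in. Fluorescence gain over the next 15 min, in pH 8.0 Tris with Tween 20, gave Hill-fitted curves.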
# [2] = system: Zika virus NS2B-NS3 protease (linked); test: 384 well plate NINDS AMC confirmatory qHTS for Zika virus inhibitors (AID 1347163); conditions: Recombinant NS2B-NS3 protease, Ac-VKTGKR-AMC fluorescence; series mostly up to 1 mM; also: nearly all actives have a fitted effect of over 50% in size; also: potency is read from the fitted curve at half-maximal effect
# Procedure, shortened: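 Linked NS2B-NS3 protease (final 5 nM, 30 nM or 60 nM) was preincubated with compounds (final up to 1 mM) for ~15 minutes. Ac-VKTGKR-AMC substrate (final 30 microM) then reacted for 25 minutes at room temperature in the dark. Fluorescence (ex 355/em 460 nm) was normalized to no-enzyme and no-inhibitor controls.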
# [3] = Vero cells viability qHTS for Zika virus inhibitors (AID 1347167); conditions: cytotoxicity counter-screen (Zika); series mostly up to 45.9 µM
# Procedure, shortened: (§1)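 Cells seeded at 2.5 x 10^5 cells/mL in DMEM with 4% FBS and attached overnight at 37 degrees C, then exposed to compound for 24 to 48 hours. Viability read as ATP content by CellTiter Glo luminescence.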
# [4] = HepG2 cells viability qHTS for Zika virus inhibitors (AID 1347168); conditions: Zika counter-screen; series mostly up to 45.9 µM
# Procedure, shortened: as §1
# [5] = Tertiary RLuc qRT-PCR qHTS assay for Zika virus inhibitors (AID 1347169); conditions: infected Vero cells, reporter luminescence, 48-72 h; series mostly up to 45.9 µM; also: top concentration of the series differs between compounds; nearly all actives have a fitted effect of over 55% in size
# Procedure, shortened: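 Vero cells (1,000/well) infected with recombinant ZIKV-RLuc (Cambodian) at MOI 1-2 after compound addition, 48-72 hrs at 37 degrees C. Live-cell Renilla luciferase substrate added; luminescence read after 1-1.5 hrs.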
# [6] = qHTS to identify inhibitors of the type 1 interferon - major histocompatibility complex class I in skeletal muscle: primary screen against the NCATS Pharmaceutical Collection (AID 1347407); conditions: human skeletal muscle cells, IFN-b-induced MHC-I HiBiT luminescence, 24 h; series mostly up to 45.9 µM;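 also: luminescence of HiBiT knocked into endogenous HLA-B as interferon-induced MHC class I level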
# Procedure, shortened: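 Immortalized human myoblasts (C25cl48) with HiBiT knocked into endogenous HLA-B*08:01 were stimulated with 4.0 ng/ml IFN-beta and treated with compounds ([…] top 46 uM) for 24 hrs at 37 C. HiBiT lytic luminescence read.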
# [7] = target: Protein phosphatase 1D (Homo sapiens) (UniProt O15297); test: RapidFire Mass Spectrometry qHTS Assay for Modulators of WT P53-Induced Phosphatase 1 (WIP1) (AID 1347424); conditions: WIP1 dephosphorylation of phosphopeptide, RapidFire MS; series mostly up to 63 µM;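 also: amount of dephosphorylated VEPPL-S-QETFS peptide product formed by WIP1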; also: potency is read from the fitted curve at half-maximal effect
# Procedure, shortened: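 10 nM WIP1 preincubated with compounds 1 hr at room temperature in pH 7.5 Tris buffer with 30 mM MgCl2, 1 mM TCEP; 2 uM VEPPL-pS-QETFS phosphopeptide for 5 min, formic acid quench; dephosphorylated product quantified by RapidFire MS against labelled standard.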
# [8] = Primary qHTS for inhibitors of La Crosse Virus (LACV) - induced cell death in SH-SY5Y cells (AID 1508616); conditions: SH-SY5Y LACV cytopathicity rescue, ATP luminescence, 6 d; series mostly up to 4.29 µM;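 also: top concentration of the series differs between compounds; higher means more rescue of cells from virus-induced death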
# Procedure, shortened: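 SH-SY5Y cells (6000/well) plated 24 h, then given compounds by pin transfer and LACV at 0.01 MOI for 6 days at 37C. Viability measured by ATPLite luminescence, normalized to infected DMSO and uninfected DMSO.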
# [9] = target: Calcium and integrin-binding protein 1 (Homo sapiens) (UniProt Q99828); test: Primary qHTS for Identification of Calcium Integrin Binding Protein 1 (CIB1) Competitor (AID 1508620); conditions: CIB1-GST / FITC-alphaIIb peptide fluorescence polarization; series mostly up to 114 µM; also: potency is read from the fitted curve at half-maximal effect
# Procedure, shortened: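 Fluorescence polarization competition: GST-tagged CIB1 (1 uM final) preincubated with compound 15 min at room temperature, then FITC-labelled alphaIIb peptide (100 nM final) added. After 15 min at room temperature, polarization read at Ex 480/Em 540.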
# [10] = target: Lysine-specific demethylase 5B (Homo sapiens) (UniProt Q9UGL1); test: Optimization screen for KDM5B Histone Demethylases FDH coupled qHTS against the LOPAC library (AID 1347166); conditions: KDM5B demethylation, FDH-coupled NADH fluorescence (FDH is formaldehyde dehydrogenase); series mostly up to 57.5 µM
# Procedure, shortened: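 KDM5BDeltaAP (200nM final) preincubated 10 min with compound, then 12.5uM H3K4Me3, 25uM a-ketoglutarate, ascorbate, Fe(II), NAD+ and FDH added; 50mM HEPES pH 7.5, 0.01% Tween-20. NADH fluorescence (340/450 nm) change over 30 min, room temperature.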
# [11] = qHTS to identify inhibitors of the type 1 interferon - major histocompatibility complex class I in skeletal muscle: primary screen against the NCATS LOPAC collection (AID 1347405); conditions: iHSKM muscle cells, IFN-b-induced MHC-I HiBiT luminescence, 24 h; series mostly up to 45.9 µM;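 also: lytic HiBiT luminescence reporting HLA-B protein level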
# Procedure, shortened: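 CRISPR-engineered immortalized human myoblasts (C25cl48) with HiBiT fused to endogenous HLA-B*08:01, stimulated with 4 ng/ml IFN-beta. LOPAC compounds tested as a 7-point 1:4.3 titration (top 46 uM final), 24 h at 37 C; lytic HiBiT luminescence read.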
# [12] = qHTS for inhibitors of adenylyl cyclases using a fission yeast platform: a pilot screen against the NCATS LOPAC library (AID 1347410); conditions: S. pombe CHP2027, fbp1-GFP fluorescence, 18 h, yeast expressing mammalian AC9 and human GNAS; series mostly up to 57.5 µM
# Procedure, shortened: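 S. pombe CHP2027 (AC9-GNAS-PDE4D2) carrying PKA-repressed fbp1-GFP, incubated 18 h at 30C in EMM with LOPAC compounds at up to 57 uM. GFP gain-of-signal read by laser scanning cytometry; DMSO negative control.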
# [13] = Validation qHTS assay for inhibitors of Activation Induced Cytidine Deaminase (AID): UDG Counterscreen signal (AID 1347427); conditions: biochemical UDG counterscreen, fluorescence signal; series mostly up to 115 µM
# Procedure, shortened: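 Counterscreen read of UDG activity (2 U/mL, 4/3x) in the FRET deamination format with AID (1 uM, 4/3x), DJC20/DJC23 substrates (250 nM, 4x), 4 h at room temperature. NaOH stop, fluorescence at 560 ex/665 em.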
# [14] = target: Single-stranded DNA cytosine deaminase (Homo sapiens) (UniProt Q9GZX7); test: Validation qHTS assay for inhibitors of Activation Induced Cytidine Deaminase (AID): AID signal (AID 1347429); conditions: Recombinant AID, FRET ssDNA deamination with UDG, fluorescence; series mostly up to 115 µM
# Procedure, shortened: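 FRET deamination assay: 1 uM AID (4/3x stock) with UDG, compound up to 114 uM, then 250 nM DJC20/DJC23 substrate (4x stock) for 4 hr at room temperature. NaOH added, 30 min; fluorescence read 540/590 nm.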
# [15] = target: Calcium and integrin-binding protein 1 (Homo sapiens) (UniProt Q99828); test: Validation qHTS for Identification of Calcium Integrin Binding protein 1 (CIB1) Competitor (AID 1508618); conditions: CIB1-GST / FITC-alphaIIb peptide fluorescence polarization; series mostly up to 114 µM
# Procedure, shortened: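 In this qHTS validation, the LOPAC set (up to 114 uM) was tested for blocking CIB1 binding to a fluorescein-tagged alphaIIb peptide, with FP detection at 480/540 nm.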
# [16] = qHTS to identify inhibitors of the type 1 interferon - major histocompatibility complex class I in skeletal muscle: primary screen against the NCATS Mechanism Interrogation Plate v5.0 (MIPE) Libary (AID 1347411); conditions: iHSKM cells + IFN-b, HiBiT-tagged MHC-I luminescence, 24 h; series mostly up to 45.8 µM; also: nearly all actives have a fitted effect of over 65% in size
# Procedure, shortened: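 Immortalized human myoblasts (C25cl48) with HiBit knocked into endogenous HLA-B*08:01 were stimulated with 4 ng/ml IFN-beta and given compounds in 11-point 1:3 titration from 46 uM. After 24 h at 37 C, lytic HiBiT luminescence was read.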
# [17] = target: Protein phosphatase 1D (Homo sapiens) (UniProt O15297); test: Rhodamine-PBP qHTS Assay for Modulators of WT P53-Induced Phosphatase 1 (WIP1) (AID 1347425); conditions: recombinant WIP1, Rhodamine-PBP phosphate fluorescence, real-time; series mostly up to 57.5 µM
# Procedure, shortened: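 Steps: enzyme with Rh-PBP sensor and compounds, room-temperature incubation of 1 hr, baseline read, addition of VEPPL-pS-QETFS (10 uM final), kinetic fluorescence reads at 525/598 nm. Activity equals final minus baseline signal.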
# [18] = system: Zika virus NS2B-NS3 protease (linked construct); test: 384 well plate NINDS Rhodamine confirmatory qHTS for Zika virus inhibitors (AID 1347164); conditions: rhodamine-110 peptide substrate fluorescence;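 also: fluorescence from protease cleavage of Ac-LKRR-rhodamine 110 substrate; potency is read from the fitted curve at half-maximal effect; nearly all actives have a fitted effect of over 65% in size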
# Procedure, shortened: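 Linked NS2B-NS3 protease (final 5, 30 or 60 nM) preincubated ~15 minutes with compounds, then 10 microM Ac-LKRR-Rhodamine 110 added. Fluorescence (485/538 nm) read after 25 minutes at room temperature, normalized to no-enzyme and no-inhibitor controls.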
# [19] = target: Calcium and integrin-binding protein 1 (Homo sapiens) (UniProt Q99828); test: Confirmatory qHTS for Identification of Calcium Integrin Binding Protein 1 (CIB1) Competitor (AID 1508617); conditions: CIB1 binding competition assay, biochemical qHTS; series mostly up to 114 µM; also: nearly all actives have a fitted effect of over 65% in size
# Procedure, shortened: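 Binding competition between test compounds and fluorescent alphaIIb peptide for 1 uM CIB1-GST is monitored by FP at 480/540 nm. Final compound range is up to 114 uM; unlabeled peptide serves as reference competitor.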
# Calcium and integrin-binding protein 1 (Homo sapiens), sequence (Q99828 whole entry, looked up): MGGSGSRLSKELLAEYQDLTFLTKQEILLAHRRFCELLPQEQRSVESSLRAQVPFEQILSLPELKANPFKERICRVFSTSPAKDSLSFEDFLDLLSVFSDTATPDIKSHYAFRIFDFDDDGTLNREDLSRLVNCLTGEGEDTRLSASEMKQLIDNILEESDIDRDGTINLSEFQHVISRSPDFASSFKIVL
# Protein phosphatase 1D (Homo sapiens), sequence (O15297 whole entry, looked up): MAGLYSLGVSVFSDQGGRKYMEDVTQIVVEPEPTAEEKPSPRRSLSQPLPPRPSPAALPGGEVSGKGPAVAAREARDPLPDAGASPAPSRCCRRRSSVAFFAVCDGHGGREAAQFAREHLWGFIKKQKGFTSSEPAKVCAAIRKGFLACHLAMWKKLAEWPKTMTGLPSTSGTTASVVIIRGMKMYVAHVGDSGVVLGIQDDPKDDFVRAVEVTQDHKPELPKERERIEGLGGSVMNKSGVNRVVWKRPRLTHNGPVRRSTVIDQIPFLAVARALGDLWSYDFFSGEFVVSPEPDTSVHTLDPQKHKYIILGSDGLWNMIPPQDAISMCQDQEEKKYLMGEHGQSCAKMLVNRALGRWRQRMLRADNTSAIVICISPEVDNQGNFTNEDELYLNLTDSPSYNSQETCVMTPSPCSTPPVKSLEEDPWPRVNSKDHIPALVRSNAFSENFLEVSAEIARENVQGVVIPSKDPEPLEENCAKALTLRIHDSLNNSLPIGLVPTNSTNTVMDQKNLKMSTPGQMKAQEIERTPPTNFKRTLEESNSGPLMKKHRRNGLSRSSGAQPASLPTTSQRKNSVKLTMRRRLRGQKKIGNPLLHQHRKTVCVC
# Lysine-specific demethylase 5B (Homo sapiens), sequence (Q9UGL1 whole entry, looked up): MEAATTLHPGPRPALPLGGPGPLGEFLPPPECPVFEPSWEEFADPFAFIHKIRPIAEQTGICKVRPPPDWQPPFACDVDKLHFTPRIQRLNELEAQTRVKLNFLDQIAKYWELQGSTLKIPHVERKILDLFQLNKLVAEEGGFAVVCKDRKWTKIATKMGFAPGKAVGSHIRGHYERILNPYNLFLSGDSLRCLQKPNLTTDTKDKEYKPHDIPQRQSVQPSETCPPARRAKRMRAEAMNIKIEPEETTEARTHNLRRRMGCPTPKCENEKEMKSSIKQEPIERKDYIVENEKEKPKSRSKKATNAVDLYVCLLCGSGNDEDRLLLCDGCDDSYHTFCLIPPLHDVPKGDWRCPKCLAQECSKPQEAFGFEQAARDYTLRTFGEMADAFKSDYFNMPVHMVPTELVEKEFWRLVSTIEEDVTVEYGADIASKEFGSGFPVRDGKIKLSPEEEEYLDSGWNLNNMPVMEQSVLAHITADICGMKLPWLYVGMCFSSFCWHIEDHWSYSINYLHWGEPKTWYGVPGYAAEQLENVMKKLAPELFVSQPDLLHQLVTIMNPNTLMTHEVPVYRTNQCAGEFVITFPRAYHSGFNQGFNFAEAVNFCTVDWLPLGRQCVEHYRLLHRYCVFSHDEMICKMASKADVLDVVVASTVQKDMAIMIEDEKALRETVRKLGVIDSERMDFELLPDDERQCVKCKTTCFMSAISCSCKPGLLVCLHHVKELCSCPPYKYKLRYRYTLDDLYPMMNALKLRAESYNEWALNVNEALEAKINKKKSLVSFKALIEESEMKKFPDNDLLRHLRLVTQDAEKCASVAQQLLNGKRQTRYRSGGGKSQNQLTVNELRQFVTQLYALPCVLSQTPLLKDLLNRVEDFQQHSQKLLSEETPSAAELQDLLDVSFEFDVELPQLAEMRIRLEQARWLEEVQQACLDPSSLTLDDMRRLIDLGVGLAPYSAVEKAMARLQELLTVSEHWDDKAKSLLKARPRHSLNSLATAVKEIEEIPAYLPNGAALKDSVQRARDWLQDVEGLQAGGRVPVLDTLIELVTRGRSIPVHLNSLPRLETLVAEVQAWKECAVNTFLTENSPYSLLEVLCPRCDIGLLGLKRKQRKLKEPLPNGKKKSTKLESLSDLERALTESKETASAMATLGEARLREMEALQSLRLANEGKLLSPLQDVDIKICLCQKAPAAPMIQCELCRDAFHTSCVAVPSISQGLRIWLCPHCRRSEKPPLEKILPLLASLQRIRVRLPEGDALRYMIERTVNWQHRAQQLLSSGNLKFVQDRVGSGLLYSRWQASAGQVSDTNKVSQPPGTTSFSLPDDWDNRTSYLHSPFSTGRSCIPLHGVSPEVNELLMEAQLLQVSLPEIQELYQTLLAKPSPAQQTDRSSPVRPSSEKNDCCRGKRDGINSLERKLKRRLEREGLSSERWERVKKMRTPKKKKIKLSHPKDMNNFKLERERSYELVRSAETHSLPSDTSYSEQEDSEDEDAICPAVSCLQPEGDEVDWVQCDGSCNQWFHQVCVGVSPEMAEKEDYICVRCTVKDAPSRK
# Single-stranded DNA cytosine deaminase (Homo sapiens), sequence (Q9GZX7 whole entry, looked up): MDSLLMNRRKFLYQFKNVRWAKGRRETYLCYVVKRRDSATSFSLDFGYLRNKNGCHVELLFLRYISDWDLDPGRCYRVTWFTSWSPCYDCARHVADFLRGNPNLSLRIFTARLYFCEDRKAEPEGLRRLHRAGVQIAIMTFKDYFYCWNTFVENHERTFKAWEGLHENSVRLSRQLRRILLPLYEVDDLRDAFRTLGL
structure (smiles),measurement,setting,value
CCC(CC)(CC(=O)Nc1cccc(/C=C/c2nc(C3CCC3)cs2)c1)C(=O)O,Potency,[1],22.1 µM (active)
same,Potency,[2],inactive
same,outcome,[3],inactive
same,Potency,[4],inactive
same,Potency,[5],inactive
same,Potency,[6],inactive
same,Potency,[7],inactive
same,outcome,[8],inactive
same,Potency,[9],inactive
CN=C(N)NCCC[C@H](N)C(=O)O,outcome,[10],inactive
same,outcome,[11],inactive
same,outcome,[12],inactive
same,outcome,[13],inactive
same,outcome,[14],inactive
same,outcome,[8],inactive
same,outcome,[15],inactive
Cc1ccc(-c2ncc(Cl)cc2-c2ccc(S(C)(=O)=O)cc2)cn1,Potency,[6],inactive
same,Potency,[16],inactive
same,Potency,[7],inactive
same,outcome,[17],inactive
same,outcome,[8],inactive
same,Potency,[9],inactive
CC(=O)O[C@]1(C(C)=O)CC[C@H]2[C@@H]3C=C(C)C4=CC(=O)CC[C@]4(C)[C@H]3CC[C@@]21C,Potency,[6],inactive
same,Potency,[16],inactive
same,Potency,[7],inactive
same,outcome,[17],inactive
same,outcome,[8],inactive
Oc1c(Cl)cc(Cl)c(Cl)c1Cc1c(O)c(Cl)cc(Cl)c1Cl,Potency,[1],3.55 µM (active)
same,Potency,[2],35.5 µM (active)
same,Potency,[18],14.1 µM (active)
same,Potency,[7],8.91 µM (active)
same,outcome,[8],inactive
Clc1cccc(C(c2ccc3nc[nH]c3c2)n2ccnc2)c1 (configuration not stated),Potency,[6],inactive
same,Potency,[16],inactive
same,Potency,[7],inactive
same,outcome,[17],inactive
same,outcome,[8],inactive
same,Potency,[9],inactive
COc1ccc(C(=O)c2ccccc2O)c(O)c1,Potency,[6],inactive
same,Potency,[7],inactive
same,outcome,[17],inactive
same,outcome,[8],inactive
C#C[C@]1(O)CC[C@H]2[C@@H]3[C@H](C)CC4=C(CCC(=O)C4)[C@H]3CC[C@@]21C,Potency,[6],inactive
same,Potency,[16],inactive
same,Potency,[7],inactive
same,outcome,[17],inactive
same,outcome,[8],inactive
same,Potency,[9],inactive
C=C[C@H]1CN2CC[C@H]1C[C@H]2[C@H](O)c1ccnc2ccc(OC)cc12,Potency,[1],inactive
same,Potency,[5],inactive
same,Potency,[7],inactive
same,outcome,[17],inactive
same,outcome,[8],inactive
COc1cc([C@H]2Oc3cc([C@H]4Oc5cc(O)cc(O)c5C(=O)[C@@H]4O)ccc3O[C@@H]2CO)ccc1O,Potency,[6],inactive
same,Potency,[16],inactive
same,Potency,[7],inactive
same,outcome,[17],inactive
same,outcome,[8],inactive
same,Potency,[19],inactive
same,Potency,[9],35.5 µM (active)
C=C1c2cccc(O)c2C(O)=C2C(=O)[C@]3(O)C(O)=C(C(N)=O)C(=O)[C@@H](N(C)C)[C@@H]3[C@@H](O)[C@H]12,Potency,[2],8.91 µM (active) and 316 µM (active)
same,Potency,[18],251 µM (active)
same,outcome,[3],inactive
same,Potency,[4],inactive
same,Potency,[5],inactive
same,Potency,[7],28.2 µM (active)
same,outcome,[8],inactive
